# Results published in PMC7862700, “An all-to-all approach to the identification of sequence-specific readers for epigenetic DNA modifications on cytosine”.
# Experiments:
# Assay in all cases: DAPPL (digital affinity profiling via proximity ligation, sequencing); 10 mM Tris-HCl pH 7.5, 50 mM NaCl, 1 mM DTT, 4% glycerol, room temperature, 30 min; GST-TFs on glutathione beads, 16-mer random dsDNA library, 0.1% formaldehyde crosslink after washing; high values mean tight binding
# [1] = biological target: T1, FEV (Homo sapiens, UniProt Q99581 1-238); conditions: protein: recombinant; tags: N-terminal GST; dsDNA, one strand shown
# T1 sequence: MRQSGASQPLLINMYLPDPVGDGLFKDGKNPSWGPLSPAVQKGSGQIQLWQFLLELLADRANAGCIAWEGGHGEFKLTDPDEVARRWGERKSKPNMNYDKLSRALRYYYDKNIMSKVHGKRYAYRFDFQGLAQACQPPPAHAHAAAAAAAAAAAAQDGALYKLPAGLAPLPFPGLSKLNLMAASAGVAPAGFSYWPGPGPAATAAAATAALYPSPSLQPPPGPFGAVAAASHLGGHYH
# Outline: (§1)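 Each value of binding signal is a hexamer's read frequency for a factor divided by the same hexamer's frequency in the tag-only sample. Barcoded, bead-captured GST fusions of human transcription factors made in yeast were pooled with that sample and incubated with 200 nmole of a random double-stranded 16-mer DNA library in Tris/NaCl/DTT/glycerol buffer at room temperature for 30 min. Washing, 0.1% formaldehyde crosslinking, proximity ligation, PCR and Illumina NextSeq500 sequencing followed.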
# [2] = biological target: ETV5 (Homo sapiens, UniProt P41161 1-510); conditions: protein: recombinant; tags: N-terminal GST; dsDNA, one strand shown
# Outline: as §1
# [3] = biological target: HSF1 (Homo sapiens, UniProt Q00613 1-529); conditions: protein: recombinant; tags: N-terminal GST; chain copies: 3; dsDNA, one strand shown
# Outline: as §1
# [4] = biological target: T2, SPIC (Homo sapiens, UniProt Q8N5J4 1-248); conditions: protein: recombinant; tags: N-terminal GST; dsDNA, one strand shown
# T2 sequence: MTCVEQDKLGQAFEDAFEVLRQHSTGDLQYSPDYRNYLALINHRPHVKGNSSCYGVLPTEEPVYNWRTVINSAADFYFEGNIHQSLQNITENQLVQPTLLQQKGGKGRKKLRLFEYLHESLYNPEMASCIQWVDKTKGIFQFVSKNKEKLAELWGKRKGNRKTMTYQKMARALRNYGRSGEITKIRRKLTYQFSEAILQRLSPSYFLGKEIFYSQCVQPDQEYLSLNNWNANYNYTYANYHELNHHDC
# Outline: as §1
# [5] = biological target: ELF4 (Homo sapiens, UniProt Q99607 1-663); conditions: protein: recombinant; tags: N-terminal GST; dsDNA, one strand shown
# Outline: as §1
# [6] = biological target: T3, ELK4 (Homo sapiens, UniProt P28324-2 1-405); conditions: protein: recombinant; tags: N-terminal GST; dsDNA, one strand shown
# T3 sequence: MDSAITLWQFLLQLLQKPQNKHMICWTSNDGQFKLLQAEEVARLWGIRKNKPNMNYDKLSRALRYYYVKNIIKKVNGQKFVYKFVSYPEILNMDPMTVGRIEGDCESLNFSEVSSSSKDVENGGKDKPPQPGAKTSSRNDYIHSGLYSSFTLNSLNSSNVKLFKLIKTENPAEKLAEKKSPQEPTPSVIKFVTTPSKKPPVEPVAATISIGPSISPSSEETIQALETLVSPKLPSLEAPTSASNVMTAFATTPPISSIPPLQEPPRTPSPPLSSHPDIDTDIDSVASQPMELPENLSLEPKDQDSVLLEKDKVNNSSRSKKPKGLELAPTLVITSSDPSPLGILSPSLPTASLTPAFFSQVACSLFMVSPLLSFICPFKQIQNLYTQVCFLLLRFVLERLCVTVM
# Outline: as §1
# [7] = biological target: T4, ETV2 (Homo sapiens, UniProt O00321 1-342); conditions: protein: recombinant; tags: N-terminal GST; dsDNA, one strand shown
# T4 sequence: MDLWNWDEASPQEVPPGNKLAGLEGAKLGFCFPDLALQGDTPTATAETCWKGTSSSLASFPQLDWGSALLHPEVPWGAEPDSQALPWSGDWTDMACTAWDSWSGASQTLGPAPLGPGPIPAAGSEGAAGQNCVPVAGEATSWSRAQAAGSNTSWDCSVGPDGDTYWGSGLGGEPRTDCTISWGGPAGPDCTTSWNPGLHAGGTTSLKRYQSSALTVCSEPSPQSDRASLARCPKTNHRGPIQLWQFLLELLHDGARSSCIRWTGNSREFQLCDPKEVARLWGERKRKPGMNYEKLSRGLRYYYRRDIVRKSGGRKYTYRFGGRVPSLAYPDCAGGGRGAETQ
# Outline: as §1
# [8] = biological target: T5, ELF3 (Homo sapiens, UniProt P78545 1-371); conditions: protein: recombinant; tags: N-terminal GST; dsDNA, one strand shown
# T5 sequence: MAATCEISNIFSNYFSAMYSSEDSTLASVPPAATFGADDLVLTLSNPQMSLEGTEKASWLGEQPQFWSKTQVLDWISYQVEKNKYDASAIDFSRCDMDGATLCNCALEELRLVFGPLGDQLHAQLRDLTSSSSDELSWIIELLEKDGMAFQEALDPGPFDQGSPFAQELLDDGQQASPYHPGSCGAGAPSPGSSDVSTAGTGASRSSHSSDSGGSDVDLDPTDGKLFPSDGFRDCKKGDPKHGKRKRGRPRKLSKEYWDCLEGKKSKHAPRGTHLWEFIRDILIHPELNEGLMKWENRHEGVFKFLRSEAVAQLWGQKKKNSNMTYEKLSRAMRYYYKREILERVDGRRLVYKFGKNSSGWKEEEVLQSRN
# Outline: as §1
# [9] = biological target: CRX (Homo sapiens, UniProt O43186 1-299); conditions: protein: recombinant; tags: N-terminal GST; dsDNA, one strand shown
# Outline: as §1
# [10] = biological target: ETV1 (Homo sapiens, UniProt P50549 1-477); conditions: protein: recombinant; tags: N-terminal GST; dsDNA, one strand shown
# Outline: as §1
# [11] = biological target: T6, ERF (Homo sapiens, UniProt P50548 1-548); conditions: protein: recombinant; tags: N-terminal GST; dsDNA, one strand shown
# T6 sequence: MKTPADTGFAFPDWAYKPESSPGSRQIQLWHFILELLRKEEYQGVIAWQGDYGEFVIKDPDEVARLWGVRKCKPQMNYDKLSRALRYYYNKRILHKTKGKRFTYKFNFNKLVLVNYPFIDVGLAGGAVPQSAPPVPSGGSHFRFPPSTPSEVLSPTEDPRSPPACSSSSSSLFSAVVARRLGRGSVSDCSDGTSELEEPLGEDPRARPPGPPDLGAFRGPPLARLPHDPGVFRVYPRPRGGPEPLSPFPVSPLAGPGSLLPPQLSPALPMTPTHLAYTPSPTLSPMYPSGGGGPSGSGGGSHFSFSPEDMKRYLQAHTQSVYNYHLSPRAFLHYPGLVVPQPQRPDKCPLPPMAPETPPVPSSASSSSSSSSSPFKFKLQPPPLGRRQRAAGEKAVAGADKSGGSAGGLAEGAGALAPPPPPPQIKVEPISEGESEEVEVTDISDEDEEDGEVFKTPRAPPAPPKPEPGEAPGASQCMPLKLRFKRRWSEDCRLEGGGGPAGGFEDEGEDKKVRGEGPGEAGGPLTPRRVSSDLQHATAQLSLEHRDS
# Outline: as §1
# [12] = biological target: T7, ETV3L (Homo sapiens, UniProt Q6ZN32 1-361); conditions: protein: recombinant; tags: N-terminal GST; dsDNA, one strand shown
# T7 sequence: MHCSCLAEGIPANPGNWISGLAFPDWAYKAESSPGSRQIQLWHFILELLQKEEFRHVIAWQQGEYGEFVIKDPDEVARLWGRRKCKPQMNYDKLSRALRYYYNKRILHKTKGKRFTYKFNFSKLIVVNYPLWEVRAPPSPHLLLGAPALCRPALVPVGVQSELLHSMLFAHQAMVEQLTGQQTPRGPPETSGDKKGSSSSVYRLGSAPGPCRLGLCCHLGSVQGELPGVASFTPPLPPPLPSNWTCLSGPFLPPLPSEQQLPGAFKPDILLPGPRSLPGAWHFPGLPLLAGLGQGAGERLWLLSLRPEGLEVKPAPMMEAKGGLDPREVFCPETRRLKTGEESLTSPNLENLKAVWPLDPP
# Outline: as §1
# [13] = biological target: T8, ETS2 (Homo sapiens, UniProt P15036 1-469); conditions: protein: recombinant; tags: N-terminal GST; dsDNA, one strand shown
# T8 sequence: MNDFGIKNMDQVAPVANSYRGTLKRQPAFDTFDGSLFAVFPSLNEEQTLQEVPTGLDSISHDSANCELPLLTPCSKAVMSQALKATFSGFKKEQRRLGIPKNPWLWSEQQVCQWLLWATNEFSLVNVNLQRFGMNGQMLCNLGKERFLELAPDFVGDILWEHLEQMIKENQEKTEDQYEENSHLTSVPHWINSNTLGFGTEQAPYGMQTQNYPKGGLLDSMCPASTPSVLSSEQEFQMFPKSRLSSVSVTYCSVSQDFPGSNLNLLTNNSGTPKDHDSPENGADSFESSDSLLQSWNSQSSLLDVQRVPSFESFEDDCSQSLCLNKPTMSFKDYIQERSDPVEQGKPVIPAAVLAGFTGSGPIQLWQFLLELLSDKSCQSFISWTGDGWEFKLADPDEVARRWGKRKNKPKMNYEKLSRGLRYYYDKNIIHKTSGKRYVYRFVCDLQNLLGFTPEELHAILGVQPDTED
# Outline: as §1
# [14] = biological target: T9, SPDEF (Homo sapiens, UniProt O95238 1-335); conditions: protein: recombinant; tags: N-terminal GST; dsDNA, one strand shown
# T9 sequence: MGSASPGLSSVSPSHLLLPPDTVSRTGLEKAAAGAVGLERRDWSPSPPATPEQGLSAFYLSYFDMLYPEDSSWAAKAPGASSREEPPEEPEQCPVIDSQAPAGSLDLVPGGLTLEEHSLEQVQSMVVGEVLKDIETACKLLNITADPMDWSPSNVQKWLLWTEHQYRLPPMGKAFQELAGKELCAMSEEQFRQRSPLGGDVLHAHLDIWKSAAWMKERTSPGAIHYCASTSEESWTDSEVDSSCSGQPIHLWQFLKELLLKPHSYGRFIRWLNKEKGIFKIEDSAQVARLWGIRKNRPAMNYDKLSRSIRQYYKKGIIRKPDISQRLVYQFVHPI
# Outline: as §1
# [15] = biological target: T10, ETV7 (Homo sapiens, UniProt Q9Y603 1-341); conditions: protein: recombinant; tags: N-terminal GST; dsDNA, one strand shown
# T10 sequence: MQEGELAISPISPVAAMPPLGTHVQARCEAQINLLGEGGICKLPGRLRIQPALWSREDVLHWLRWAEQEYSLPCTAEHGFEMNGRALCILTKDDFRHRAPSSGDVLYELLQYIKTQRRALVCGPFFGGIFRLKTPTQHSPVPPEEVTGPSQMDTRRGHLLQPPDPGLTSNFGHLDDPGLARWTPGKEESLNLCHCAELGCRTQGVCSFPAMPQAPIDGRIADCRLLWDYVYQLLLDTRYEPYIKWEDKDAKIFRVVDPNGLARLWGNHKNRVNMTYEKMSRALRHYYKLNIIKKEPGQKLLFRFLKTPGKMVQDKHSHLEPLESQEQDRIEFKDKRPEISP
# Outline: as §1
# [16] = biological target: T11, ELF5 (Homo sapiens, UniProt Q9UKW6-2 1-255); conditions: protein: recombinant; tags: N-terminal GST; dsDNA, one strand shown
# T11 sequence: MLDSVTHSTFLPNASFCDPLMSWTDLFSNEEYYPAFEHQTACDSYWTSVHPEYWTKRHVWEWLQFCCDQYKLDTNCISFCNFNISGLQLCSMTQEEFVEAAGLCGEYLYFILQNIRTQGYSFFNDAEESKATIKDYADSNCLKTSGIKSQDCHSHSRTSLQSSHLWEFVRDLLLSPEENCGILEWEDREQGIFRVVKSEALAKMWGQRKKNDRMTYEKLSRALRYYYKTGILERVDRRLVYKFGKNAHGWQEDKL
# Outline: as §1
# [17] = biological target: T12, ETV3 (Homo sapiens, UniProt P41162-2 1-143); conditions: protein: recombinant; tags: N-terminal GST; dsDNA, one strand shown
# T12 sequence: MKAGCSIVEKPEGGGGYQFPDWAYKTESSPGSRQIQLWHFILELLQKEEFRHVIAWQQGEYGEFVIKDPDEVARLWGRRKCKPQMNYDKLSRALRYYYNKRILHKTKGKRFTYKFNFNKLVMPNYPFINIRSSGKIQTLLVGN
# Outline: as §1
# [18] = biological target: ETV6 (Homo sapiens, UniProt P41212 1-452); conditions: protein: recombinant; tags: N-terminal GST; dsDNA, one strand shown
# Outline: as §1
# ETV1, sequence (P50549 whole entry): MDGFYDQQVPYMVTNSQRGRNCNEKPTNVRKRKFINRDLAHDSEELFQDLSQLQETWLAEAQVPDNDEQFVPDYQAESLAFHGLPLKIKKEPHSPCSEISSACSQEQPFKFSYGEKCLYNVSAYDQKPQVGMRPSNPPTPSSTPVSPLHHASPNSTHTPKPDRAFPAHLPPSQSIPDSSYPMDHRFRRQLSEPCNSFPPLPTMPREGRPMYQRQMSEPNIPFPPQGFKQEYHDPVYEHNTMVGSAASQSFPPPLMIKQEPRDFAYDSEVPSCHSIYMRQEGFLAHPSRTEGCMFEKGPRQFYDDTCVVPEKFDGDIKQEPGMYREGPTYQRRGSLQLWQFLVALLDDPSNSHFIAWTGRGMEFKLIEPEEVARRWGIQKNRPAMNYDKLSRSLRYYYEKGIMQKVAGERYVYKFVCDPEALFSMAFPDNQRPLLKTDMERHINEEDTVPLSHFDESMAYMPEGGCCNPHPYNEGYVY
# ETV6, sequence (P41212 whole entry): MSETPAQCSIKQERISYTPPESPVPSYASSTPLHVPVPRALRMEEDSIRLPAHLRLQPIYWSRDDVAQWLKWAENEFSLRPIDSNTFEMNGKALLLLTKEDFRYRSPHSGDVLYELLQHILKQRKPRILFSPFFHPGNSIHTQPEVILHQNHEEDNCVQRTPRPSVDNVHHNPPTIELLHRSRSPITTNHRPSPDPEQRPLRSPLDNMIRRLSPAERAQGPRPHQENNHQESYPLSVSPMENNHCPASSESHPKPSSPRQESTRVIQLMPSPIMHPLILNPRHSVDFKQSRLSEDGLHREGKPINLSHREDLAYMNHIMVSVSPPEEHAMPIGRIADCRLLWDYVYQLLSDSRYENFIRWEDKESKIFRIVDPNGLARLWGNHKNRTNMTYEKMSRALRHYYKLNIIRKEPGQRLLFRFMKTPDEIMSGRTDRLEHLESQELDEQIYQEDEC
# ETV5, sequence (P41161 whole entry): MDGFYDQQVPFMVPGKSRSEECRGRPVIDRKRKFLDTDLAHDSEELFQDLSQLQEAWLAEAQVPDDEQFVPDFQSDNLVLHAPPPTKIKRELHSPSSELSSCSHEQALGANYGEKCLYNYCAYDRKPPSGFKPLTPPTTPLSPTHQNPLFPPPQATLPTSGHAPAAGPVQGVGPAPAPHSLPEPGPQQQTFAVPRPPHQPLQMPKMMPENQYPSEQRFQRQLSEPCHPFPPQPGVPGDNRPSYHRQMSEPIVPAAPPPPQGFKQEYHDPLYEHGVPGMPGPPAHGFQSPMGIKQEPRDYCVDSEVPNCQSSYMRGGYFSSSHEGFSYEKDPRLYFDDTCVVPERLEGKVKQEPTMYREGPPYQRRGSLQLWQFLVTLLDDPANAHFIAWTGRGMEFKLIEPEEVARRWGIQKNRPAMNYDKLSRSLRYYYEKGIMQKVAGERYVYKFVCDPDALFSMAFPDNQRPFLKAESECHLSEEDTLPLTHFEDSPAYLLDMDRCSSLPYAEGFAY
# CRX, sequence (O43186 whole entry): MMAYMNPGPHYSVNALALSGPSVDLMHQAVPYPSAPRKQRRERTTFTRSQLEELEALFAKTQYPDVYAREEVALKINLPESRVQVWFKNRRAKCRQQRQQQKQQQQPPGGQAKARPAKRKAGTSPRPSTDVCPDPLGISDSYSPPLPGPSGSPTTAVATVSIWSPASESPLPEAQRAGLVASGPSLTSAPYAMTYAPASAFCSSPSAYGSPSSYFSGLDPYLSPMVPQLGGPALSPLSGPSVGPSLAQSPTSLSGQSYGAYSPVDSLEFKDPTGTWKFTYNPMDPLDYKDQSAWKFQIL
# HSF1, sequence (Q00613 whole entry): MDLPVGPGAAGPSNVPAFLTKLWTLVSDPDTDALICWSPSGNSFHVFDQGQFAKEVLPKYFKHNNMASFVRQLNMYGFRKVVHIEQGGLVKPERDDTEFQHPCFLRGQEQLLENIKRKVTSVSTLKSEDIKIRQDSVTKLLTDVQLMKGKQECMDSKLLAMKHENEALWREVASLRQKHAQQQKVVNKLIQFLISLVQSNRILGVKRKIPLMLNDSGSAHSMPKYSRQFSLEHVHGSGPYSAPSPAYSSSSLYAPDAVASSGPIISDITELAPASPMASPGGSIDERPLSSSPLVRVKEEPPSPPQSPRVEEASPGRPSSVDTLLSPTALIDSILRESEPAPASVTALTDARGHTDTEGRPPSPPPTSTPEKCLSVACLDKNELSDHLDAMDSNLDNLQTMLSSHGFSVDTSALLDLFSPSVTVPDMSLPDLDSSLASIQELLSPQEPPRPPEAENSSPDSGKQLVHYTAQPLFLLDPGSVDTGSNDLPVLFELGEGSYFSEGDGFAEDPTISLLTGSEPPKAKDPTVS
# ELF4, sequence (Q99607 whole entry): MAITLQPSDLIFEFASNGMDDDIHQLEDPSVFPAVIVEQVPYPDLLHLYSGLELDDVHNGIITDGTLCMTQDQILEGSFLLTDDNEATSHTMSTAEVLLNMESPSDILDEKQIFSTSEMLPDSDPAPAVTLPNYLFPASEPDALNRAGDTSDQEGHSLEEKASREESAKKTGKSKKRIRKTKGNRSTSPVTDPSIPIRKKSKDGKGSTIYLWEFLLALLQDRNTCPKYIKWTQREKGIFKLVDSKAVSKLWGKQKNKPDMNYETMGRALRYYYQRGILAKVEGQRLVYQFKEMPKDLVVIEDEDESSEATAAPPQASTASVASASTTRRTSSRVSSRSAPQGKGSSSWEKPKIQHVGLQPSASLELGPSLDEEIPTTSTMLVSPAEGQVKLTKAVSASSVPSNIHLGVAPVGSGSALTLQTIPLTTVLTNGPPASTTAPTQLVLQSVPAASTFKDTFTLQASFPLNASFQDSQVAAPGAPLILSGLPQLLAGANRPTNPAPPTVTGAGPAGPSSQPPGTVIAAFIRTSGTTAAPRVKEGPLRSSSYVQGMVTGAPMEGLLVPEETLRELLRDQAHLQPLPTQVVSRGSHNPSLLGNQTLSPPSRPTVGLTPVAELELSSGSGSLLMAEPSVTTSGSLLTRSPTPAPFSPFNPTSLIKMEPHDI
sequence,measurement,setting,value
AAAGCA,binding signal,[1],"1.07 fold enrichment (6-mer frequency, TF over GST control)"
same,binding signal,[2],"1.06 fold enrichment (6-mer frequency, TF over GST control)"
same,binding signal,[3],"1.04 fold enrichment (6-mer frequency, TF over GST control)"
same,binding signal,[4],"1.01 fold enrichment (6-mer frequency, TF over GST control)"
same,binding signal,[5],"1.09 fold enrichment (6-mer frequency, TF over GST control)"
same,binding signal,[6],"1.14 fold enrichment (6-mer frequency, TF over GST control)"
same,binding signal,[7],"1.11 fold enrichment (6-mer frequency, TF over GST control)"
same,binding signal,[8],"1.02 fold enrichment (6-mer frequency, TF over GST control)"
same,binding signal,[9],"1.06 fold enrichment (6-mer frequency, TF over GST control)"
same,binding signal,[10],"1.06 fold enrichment (6-mer frequency, TF over GST control)"
same,binding signal,[11],"1.1 fold enrichment (6-mer frequency, TF over GST control)"
same,binding signal,[12],"1.1 fold enrichment (6-mer frequency, TF over GST control)"
same,binding signal,[13],"1.05 fold enrichment (6-mer frequency, TF over GST control)"
same,binding signal,[14],"1.06 fold enrichment (6-mer frequency, TF over GST control)"
same,binding signal,[15],"1.15 fold enrichment (6-mer frequency, TF over GST control)"
same,binding signal,[16],"1.07 fold enrichment (6-mer frequency, TF over GST control)"
same,binding signal,[17],"1.07 fold enrichment (6-mer frequency, TF over GST control)"
same,binding signal,[18],"1.05 fold enrichment (6-mer frequency, TF over GST control)"
